Reference: PubChem BioAssay (NCI)
Compounds without any hit were thinned out: in the full panel of roughly 83,000, 20% have a hit.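 How to read the values: 0–100, growth inhibition (40 = 60% inhibited); 0, no net growth; -100 to 0, cell death (-40 = 40% of starting cells died; -100 = all dead).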 Calls of active or inactive are those of the source. Rule for the calls: active = growth percent below 10; inactive = the rest.

Experiments:
Experiment in all cases: NCI-60 one-dose screen, 48 h (100 = growth as untreated, 0 = no growth, -100 = all killed)
Details in all cases: 10 µM
SR leukemia = system: SR leukemia
RPMI-8226 leukemia = system: RPMI-8226 leukemia
OVCAR-8 ovarian = system: OVCAR-8 ovarian
OVCAR-5 ovarian = system: OVCAR-5 ovarian
OVCAR-4 ovarian = system: OVCAR-4 ovarian
SK-OV-3 ovarian = system: SK-OV-3 ovarian
IGROV1 ovarian = system: IGROV1 ovarian
OVCAR-3 ovarian = system: OVCAR-3 ovarian
HS 578T breast = system: HS 578T breast
NCI/ADR-RES ovarian = system: NCI/ADR-RES ovarian

Measured: growth

COc1cc(-c2nn(-c3cccc(NC(=O)NCCNC(=O)c4ccccc4)c3)cc2-c2ccncc2)ccc1Cl
active: SR leukemia 5.61% | RPMI-8226 leukemia 5.06% | OVCAR-8 ovarian 8.83%
inactive: OVCAR-5 ovarian 33% | OVCAR-4 ovarian 26.6% | SK-OV-3 ovarian 33.6% | IGROV1 ovarian 28.1% | OVCAR-3 ovarian 21.1% | HS 578T breast 30.9% | NCI/ADR-RES ovarian 46.1%

CC(=O)OC1C=CC(OC(C)=O)O1 (centres undefined)
inactive: SR leukemia 101% | RPMI-8226 leukemia 92.4% | OVCAR-8 ovarian 94.2% | OVCAR-5 ovarian 101% | OVCAR-4 ovarian 97.5% | SK-OV-3 ovarian 91.8% | IGROV1 ovarian 89.8% | OVCAR-3 ovarian 102% | HS 578T breast 87.4% | NCI/ADR-RES ovarian 99.2%

N#Cc1c(-c2ccc(Cl)cc2)csc1NC(=O)Nc1ccc(Cl)c(C(F)(F)F)c1
inactive: OVCAR-8 ovarian 23% | OVCAR-5 ovarian 60.2% | SK-OV-3 ovarian 19.9% | IGROV1 ovarian 22.1% | HS 578T breast 29.6%
active: SR leukemia -15.1% | RPMI-8226 leukemia 1.61% | OVCAR-4 ovarian -26.4% | OVCAR-3 ovarian -19.7% | NCI/ADR-RES ovarian 8.74%

C[C@H]1[C@H](OC(=O)CCC(=O)O)O[C@@H]2O[C@]3(C)CC[C@H]4[C@H](C)CC[C@@H]1[C@@]24OO3
active: SR leukemia -2.25%
inactive: RPMI-8226 leukemia 25.8% | OVCAR-8 ovarian 23.4% | OVCAR-5 ovarian 44.3% | OVCAR-4 ovarian 37.6% | SK-OV-3 ovarian 92.9% | IGROV1 ovarian 54.5% | OVCAR-3 ovarian 30.8% | HS 578T breast 47.2% | NCI/ADR-RES ovarian 23.6%

CN(C)c1ncnc2c1nnn2C1OC(CO)C(O)C1O (centres undefined)
active: RPMI-8226 leukemia -4.55% | OVCAR-8 ovarian 8.85% | SK-OV-3 ovarian 4.66% | IGROV1 ovarian 3.79% | OVCAR-3 ovarian -18.8%
inactive: SR leukemia 31.3% | OVCAR-5 ovarian 26.8% | OVCAR-4 ovarian 23.4% | HS 578T breast 19.8% | NCI/ADR-RES ovarian 15.3%

COc1cc(/C=C2\CCCC3=C2N=C2SC(C)=CN2C3c2cc(OC)c(OC)c(OC)c2)cc(OC)c1OC (centres undefined)
active: SR leukemia 0.0832% | RPMI-8226 leukemia -17% | OVCAR-8 ovarian -9.4% | OVCAR-5 ovarian -15% | IGROV1 ovarian 2.86% | OVCAR-3 ovarian -2.36% | NCI/ADR-RES ovarian 1.74%
inactive: OVCAR-4 ovarian 39.6% | SK-OV-3 ovarian 19.3% | HS 578T breast 49.9%

CC(C)(C)OC(=O)N1CCc2c(sc3ncnc(N/N=C/c4cccc5ccccc45)c23)C1
inactive: SR leukemia 24.1% | OVCAR-8 ovarian 27.6% | OVCAR-5 ovarian 31.8% | OVCAR-4 ovarian 33.4% | SK-OV-3 ovarian 37% | IGROV1 ovarian 26.9% | OVCAR-3 ovarian 46.4% | HS 578T breast 17.2%
active: RPMI-8226 leukemia 2.4% | NCI/ADR-RES ovarian 8.76%

CC(=O)C1CCC2C3CC=C4CC(SC(=N)N)CCC4(C)C3CCC12C (centres undefined)
inactive: OVCAR-8 ovarian 30.8% | OVCAR-5 ovarian 80.4% | OVCAR-4 ovarian 50.1% | SK-OV-3 ovarian 75% | IGROV1 ovarian 35.7% | OVCAR-3 ovarian 63.1% | HS 578T breast 72.6% | NCI/ADR-RES ovarian 38.2%
active: SR leukemia -36% | RPMI-8226 leukemia -7.56%

CC[C@@H]1NC(=O)[C@H]([C@H](O)[C@H](C)C/C=C/c2ccc(CN3C(=O)CCCC3=O)cc2)N(C)C(=O)[C@H](C(C)C)N(C)C(=O)[C@H](CC(C)C)N(C)C(=O)[C@H](CC(C)C)N(C)C(=O)[C@@H](C)NC(=O)[C@H](C)NC(=O)[C@H](CC(C)C)N(C)C(=O)[C@H](C(C)C)NC(=O)[C@H](CC(C)C)N(C)C(=O)CN(C)C1=O
inactive: OVCAR-8 ovarian 68.4% | OVCAR-5 ovarian 83.8% | OVCAR-4 ovarian 53.9% | SK-OV-3 ovarian 74.9% | IGROV1 ovarian 58.2% | OVCAR-3 ovarian 54.4% | HS 578T breast 73.9%
active: SR leukemia -2.59% | RPMI-8226 leukemia 9.26%

CC(C)(C)c1ccc(S(=O)(=O)N[C@H]2CC[C@H]3[C@@H]4CCc5cc(O)c([N+](=O)[O-])cc5[C@H]4CC[C@]23C)cc1
inactive: SR leukemia 63.5% | RPMI-8226 leukemia 67.3% | OVCAR-8 ovarian 59.6% | OVCAR-5 ovarian 95.9% | OVCAR-4 ovarian 10.3% | SK-OV-3 ovarian 47.7% | IGROV1 ovarian 78.1% | OVCAR-3 ovarian 53.7% | HS 578T breast 61.6% | NCI/ADR-RES ovarian 69.1%

CC(=O)/C(=C/c1ccc(Br)cc1)C(=O)c1ccccc1
active: SR leukemia -16.8% | RPMI-8226 leukemia -26.3%
inactive: OVCAR-8 ovarian 63.7% | OVCAR-5 ovarian 86.6% | OVCAR-4 ovarian 81.4% | SK-OV-3 ovarian 120% | IGROV1 ovarian 74% | OVCAR-3 ovarian 81.9% | HS 578T breast 90.7% | NCI/ADR-RES ovarian 85.8%

COc1ccc2c(c1)C(=O)/C(=C/c1ncc([N+](=O)[O-])n1C)O2
active: SR leukemia 9.33% | OVCAR-8 ovarian -18.2% | OVCAR-5 ovarian 1.74% | OVCAR-4 ovarian -6.9% | SK-OV-3 ovarian -21.7% | IGROV1 ovarian -30.4% | OVCAR-3 ovarian -18% | HS 578T breast -9.93% | NCI/ADR-RES ovarian -0.383%
inactive: RPMI-8226 leukemia 105%

Clc1ccc(/C=C2\CCCC3C2=Nc2ccccc2NC3c2ccc(Cl)cc2)cc1 (centres undefined)
active: RPMI-8226 leukemia -16%
inactive: SR leukemia 21.5% | OVCAR-8 ovarian 65.8% | OVCAR-5 ovarian 93.8% | OVCAR-4 ovarian 79.5% | SK-OV-3 ovarian 70.9% | IGROV1 ovarian 83.1% | OVCAR-3 ovarian 67% | HS 578T breast 102% | NCI/ADR-RES ovarian 99.4%

CN1CCN(CC(=O)Nc2cccc(-n3cc(-c4ccncc4)c(-c4ccc(Cl)c(O)c4)n3)c2)CC1
inactive: RPMI-8226 leukemia 15.9% | OVCAR-8 ovarian 57.2% | OVCAR-5 ovarian 68.2% | OVCAR-4 ovarian 59.8% | SK-OV-3 ovarian 55.9% | IGROV1 ovarian 57.5% | OVCAR-3 ovarian 12.8% | HS 578T breast 38.2% | NCI/ADR-RES ovarian 42.2%
active: SR leukemia 5.84%

Cc1ccc(S(=O)(=O)N/N=C2\CCCc3ccccc32)cc1
inactive: SR leukemia 110% | RPMI-8226 leukemia 94.3% | OVCAR-8 ovarian 95.2% | OVCAR-5 ovarian 90% | OVCAR-4 ovarian 95.8% | SK-OV-3 ovarian 111% | IGROV1 ovarian 113% | OVCAR-3 ovarian 113% | HS 578T breast 95% | NCI/ADR-RES ovarian 96.7%

COc1cc2c(Nc3ccc(S(N)(=O)=O)cc3)ncnc2c(OC)c1OC
inactive: SR leukemia 99.9% | RPMI-8226 leukemia 99.1% | OVCAR-8 ovarian 106% | OVCAR-5 ovarian 105% | OVCAR-4 ovarian 102% | SK-OV-3 ovarian 75.5% | IGROV1 ovarian 96.1% | OVCAR-3 ovarian 90.4% | HS 578T breast 96% | NCI/ADR-RES ovarian 96.5%

CC(=O)N[C@H](C(=O)N[C@@H](CCCNC(=N)N)C(=O)N[C@@H](CCCCN)C(=O)N[C@@H](CCCNC(=N)N)C(=O)NC(C(=O)N[C@@H](CC(C)C)C(=O)N[C@@H](CCCNC(=N)N)C(=O)N[C@@]1(C)CCC/C=C\CCC[C@@](C)(C(=O)N[C@@H](CCCNC(=N)N)C(=O)N[C@@H](CCC(=O)O)C(=O)N[C@@H](CC(C)C)C(=O)N[C@H](C(=O)N[C@@H](CCC(=O)O)C(N)=O)C(C)C)NC(=O)[C@H](CCC(N)=O)NC(=O)[C@H](CC(C)C)NC(=O)[C@H](CC(C)C)NC1=O)[C@@H](C)O)C(C)C (some centres undefined)
active: RPMI-8226 leukemia -11% | OVCAR-8 ovarian 9.08% | HS 578T breast -53.9%
inactive: SR leukemia 14% | OVCAR-5 ovarian 25.5% | OVCAR-4 ovarian 75.9% | SK-OV-3 ovarian 53.3% | IGROV1 ovarian 60.3% | OVCAR-3 ovarian 16.8% | NCI/ADR-RES ovarian 17.3%

CS(=O)(=O)c1nccc(-c2c(-c3ccc(OCCc4ccccc4)cc3)nc3sccn23)n1
inactive: SR leukemia 88.5% | RPMI-8226 leukemia 94.8% | OVCAR-8 ovarian 98% | OVCAR-5 ovarian 94.7% | OVCAR-4 ovarian 67.8% | SK-OV-3 ovarian 101% | IGROV1 ovarian 110% | OVCAR-3 ovarian 104% | HS 578T breast 87% | NCI/ADR-RES ovarian 98.3%

COc1ccc2c(c1)C(=O)/C(=C/c1ccc([N+](=O)[O-])o1)O2
inactive: SK-OV-3 ovarian 48.7% | HS 578T breast 17.8% | NCI/ADR-RES ovarian 13.4%
active: SR leukemia 2.34% | RPMI-8226 leukemia -3.06% | OVCAR-8 ovarian -71.6% | OVCAR-5 ovarian -52.2% | OVCAR-4 ovarian -87% | IGROV1 ovarian -66.3% | OVCAR-3 ovarian -84.5%

C#C[C@]1(O)CCC2C3CCc4cc(OC5CCCC5)ccc4C3CC[C@@]21C (some centres undefined)
inactive: SR leukemia 15.1% | RPMI-8226 leukemia 80.4% | OVCAR-8 ovarian 81.3% | OVCAR-5 ovarian 63.2% | OVCAR-4 ovarian 92.9% | SK-OV-3 ovarian 100% | IGROV1 ovarian 101% | OVCAR-3 ovarian 96.4% | HS 578T breast 85.6% | NCI/ADR-RES ovarian 87.6%

NS(=O)(=O)c1ccc(Br)cc1
inactive: SR leukemia 106% | RPMI-8226 leukemia 108% | OVCAR-8 ovarian 105% | OVCAR-5 ovarian 97.6% | OVCAR-4 ovarian 104% | SK-OV-3 ovarian 80.8% | IGROV1 ovarian 100% | OVCAR-3 ovarian 114% | HS 578T breast 110% | NCI/ADR-RES ovarian 97.7%

CCN(CC)CCCOc1cccc2c1C(=O)c1cccc(OCCCN(CC)CC)c1C2=O
inactive: RPMI-8226 leukemia 18.6% | OVCAR-8 ovarian 28.1% | OVCAR-5 ovarian 55.8% | OVCAR-4 ovarian 32.9% | SK-OV-3 ovarian 41.5% | IGROV1 ovarian 25.8% | OVCAR-3 ovarian 35% | HS 578T breast 58.4% | NCI/ADR-RES ovarian 35.3%
active: SR leukemia 3.15%

C=CCN(CC=C)C(=O)[C@H](CC)[C@@H]1CC[C@@H](C)[C@@H]([C@H](C)[C@@H](O)[C@@H](C)C(=O)[C@H](CC)C2O[C@]3(C=CC(=O)[C@]4(CC[C@@](C)([C@H]5CC[C@](O)(CC)[C@H](C)O5)O4)O3)[C@H](C)C[C@@H]2C)O1 (some centres undefined)
active: RPMI-8226 leukemia -23%
inactive: SR leukemia 49.1% | OVCAR-8 ovarian 32.4% | OVCAR-5 ovarian 32.8% | OVCAR-4 ovarian 42.7% | SK-OV-3 ovarian 41% | IGROV1 ovarian 43.5% | OVCAR-3 ovarian 29.8% | HS 578T breast 33.9% | NCI/ADR-RES ovarian 16.8%

O=C(Nc1ccc2c(O)cc(S(=O)(=O)O)cc2c1)c1ccc([N+](=O)[O-])cc1
inactive: SR leukemia 60.9% | RPMI-8226 leukemia 92.9% | OVCAR-8 ovarian 88.9% | OVCAR-5 ovarian 101% | OVCAR-4 ovarian 103% | SK-OV-3 ovarian 82.7% | IGROV1 ovarian 102% | OVCAR-3 ovarian 104% | HS 578T breast 103% | NCI/ADR-RES ovarian 100%

C[C@]12CC[C@@H]3c4ccc(O)cc4CC[C@H]3[C@@H]1CC[C@@H]2NS(=O)(=O)c1ccc(C(F)(F)F)cc1
inactive: SR leukemia 18.9% | RPMI-8226 leukemia 34.8% | OVCAR-8 ovarian 57% | OVCAR-5 ovarian 90.5% | OVCAR-4 ovarian 49.1% | SK-OV-3 ovarian 86.6% | IGROV1 ovarian 30.5% | OVCAR-3 ovarian 35.4% | HS 578T breast 72.7% | NCI/ADR-RES ovarian 53%
